# Measurements taken from article PMC5540273 (PLoS ONE, 2017).
# Tests used:
# Conditions in all cases: concentration: 1 μM, replicates: in singlicate; n = 1
# ULK3 = system: ULK3
# VEGFR2 = system: T1, VEGFR2
# T1 construct: gene KDR
# VPS34 = system: T2, VPS34
# T2 construct: gene PIK3C3
# VRK2 = system: VRK2
# WEE1 = system: WEE1
# WEE2 = system: WEE2
# WNK1 = system: WNK1
# WNK2 = system: WNK2
# WNK3 = system: WNK3
# WNK4 = system: WNK4
# YANK1 = system: T3, YANK1
# T3 construct: gene STK32A
# YANK2 = system: T4, YANK2
# T4 construct: gene STK32B
# YANK3 = system: T5, YANK3
# T5 construct: gene STK32C
# YES = system: T6, YES
# T6 construct: gene YES1
# YSK1 = system: T7, YSK1
# T7 construct: gene STK25
# YSK4 = system: T8, YSK4
# T8 construct: gene MAP3K19
# ZAK = system: ZAK
# ZAP70 = system: ZAP70
# p38-alpha = system: T9, p38-alpha
# T9 construct: gene MAPK14
# p38-beta = system: T10, p38-beta
# T10 construct: gene MAPK11
# 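Also: KINOMEscan kinase panel screen.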
SMILES,%Inh (ULK3) [%],%Inh (VEGFR2) [%],%Inh (VPS34) [%],%Inh (VRK2) [%],%Inh (WEE1) [%],%Inh (WEE2) [%],%Inh (WNK1) [%],%Inh (WNK2) [%],%Inh (WNK3) [%],%Inh (WNK4) [%],%Inh (YANK1) [%],%Inh (YANK2) [%],%Inh (YANK3) [%],%Inh (YES) [%],%Inh (YSK1) [%],%Inh (YSK4) [%],%Inh (ZAK) [%],%Inh (ZAP70) [%],%Inh (p38-alpha) [%],%Inh (p38-beta) [%]
COc1cc(Nc2nccc(N3CCC(NC(=O)C4COc5ccccc5O4)C3)n2)cc(OC)c1OC (stereo not drawn) [GSK1379761],69,0,16,41,10,0,1,19,46,50,9,0,19,27,0,8,14,0,26,0
COc1ccc(-c2coc3ccc(-c4nnc(SCc5cccc(C#N)c5)o4)cc23)cc1,81,10,0,0,0,8,0,0,0,3,21,12,11,0,0,0,23,0,5,11
CCC(=O)c1c(-c2ccccc2)c2cc(Cl)ccc2c(=O)n1Cc1ccc(C(=O)O)cc1,0,0,7,0,0,4,0,0,0,0,0,4,5,0,0,0,0,0,23,0
CCC(=O)c1c(-c2ccccc2)c2cc(Cl)ccc2c(=O)n1Cc1cc(S(C)(=O)=O)n(CC(F)F)n1,0,0,0,0,0,0,0,0,0,0,0,8,0,0,0,0,0,11,10,2
CCCC(=O)Nc1n[nH]c2ncc(-c3cccc4ccccc34)cc12 [SB-642057],26,11,0,0,6,0,12,6,0,0,0,6,42,9,8,57,54,0,14,4
Fc1cccc(CSc2nnc(-c3ccc4c(c3)CCO4)o2)c1,11,0,13,5,0,16,0,14,0,0,16,12,0,8,0,20,0,0,0,16
O=C(Nc1n[nH]c2nc(-c3ccccc3)c(Br)cc12)C1CC1 [SB-708998],11,2,0,0,0,0,2,0,9,0,7,10,11,12,0,95.3,9,5,7,41
Cc1c(Cn2c(C)nn3c(=O)cc(N4CCO[C@H](C)C4)nc23)cccc1C(F)(F)F [GSK2373690],21,0,59,0,5,5,11,4,20,0,11,18,8,10,6,33,9,0,0,0
COc1cc(OC)cc(-c2cc3cnc(N)nc3nc2NC(=O)NC(C)(C)C)c1,0,36,0,0,0,5,0,0,0,0,11,19,0,100,0,15,15,0,6,7
Cc1ccc(Oc2ccc(Nc3ncnc4cc[nH]c34)cc2C)cn1,22,15,20,0,0,0,0,0,10,0,5,22,11,3,0,14,5,0,5,28
Nc1n[nH]c2ncc(-c3ccccc3)cc12 [SB-517081],14,16,0,11,17,2,12,0,27,35,9,0,23,20,8,52,25,0,13,0
COc1cc(Nc2ccnc3ccc(C(F)(F)F)cc23)cc(OC)c1OC [GW577382],14,0,0,27,11,14,8,13,27,0,4,16,44,13,1,0,12,0,30,25
CCC(=O)c1c(-c2ccccc2)c2cc(Cl)ccc2c(=O)n1Cc1cc(S(C)(=O)=O)n(CC(N)=O)n1,8,0,0,0,4,0,0,0,0,0,0,0,0,0,0,0,0,0,0,8
COc1cccc(C2=C(N(C)c3ccccc3)C(=O)NC2=O)c1 [SB-334865],12,1,0,10,4,0,8,0,20,15,0,0,2,21,8,37,20,0,14,0
CCC(=O)c1c(-c2ccccc2)c2cc(Cl)ccc2c(=O)n1Cc1cc(C(=O)NC2CC2)n(C)n1,2,0,20,0,0,0,0,0,0,22,0,9,20,0,4,0,23,0,16,0
COC(=O)c1c(-c2ccccc2)c2cc(C)ccc2c(=O)n1Cc1ccccc1,0,0,0,0,0,6,0,0,0,0,0,0,17,0,0,0,25,0,8,0
Cc1nc(N(C)[C@H]2CN(C(=O)CC#N)CC[C@H]2C)c2cc[nH]c2n1,0,0,0,0,0,13,0,0,0,0,0,0,6,18,0,0,0,0,0,1
FC(F)(F)c1ccc(-c2ncn(CCCN3CCOCC3)c2-c2ccncc2)cc1 [SB-217780],4,14,13,42,48,34,20,0,15,0,17,1,7,3,0,10,17,12,25,5
Cc1ccccc1COc1cc(-n2cnc3cc(Cl)ccc32)sc1C(N)=O [GW813349],0,11,84,0,4,5,0,0,6,0,14,2,35,0,0,10,0,19,0,5
COC(=O)c1c(-c2ccccc2)c2cc(Br)ccc2c(=O)n1Cc1ccc(NC(=O)CCC(=O)O)cc1,16,0,0,0,0,21,0,26,0,0,0,21,0,0,0,12,36,0,5,5
COC(=O)c1c(-c2ccccc2)c2cc(Br)ccc2c(=O)n1Cc1ccc(S(C)(=O)=O)cc1,13,0,0,0,0,16,0,13,0,0,0,6,36,0,4,13,32,0,17,9

SMILES,%Inh (ULK3) [%],%Inh (VEGFR2) [%],%Inh (VPS34) [%],%Inh (VRK2) [%],%Inh (WEE1) [%],%Inh (WEE2) [%],%Inh (WNK1) [%],%Inh (WNK2) [%],%Inh (WNK3) [%],%Inh (WNK4) [%],%Inh (YANK1) [%],%Inh (YANK2) [%],%Inh (YANK3) [%],%Inh (YES) [%],%Inh (YSK1) [%],%Inh (YSK4) [%],%Inh (ZAK) [%],%Inh (ZAP70) [%],%Inh (p38-alpha) [%],%Inh (p38-beta) [%]
C[C@@H]1CC[C@H](C(=O)NC2CCCCC2)CN1c1cc(-c2ccc3c(N)n[nH]c3c2)nc(N)n1 [GSK2291363],11,8,31,0,34,26,16,4,21,0,6,3,26,21,24,27,9,0,36,0
Cc1nn2c(=O)cc(N3CCOCC3)nc2n1Cc1cccc(Cl)c1Cl [GSK2342769],11,0,95.4,0,1,9,0,3,13,0,0,0,22,13,0,32,9,0,0,0
OCCCNc1nccc(-c2c(-c3cccc(C(F)(F)F)c3)nn3cc(C(F)(F)F)ccc23)n1 [GW630813],0,3,0,18,0,0,0,0,33,85,0,0,0,0,1,2,0,0,99.4,30
O=C(Nc1n[nH]c2nc(-c3ccccc3)c(Cl)cc12)C1CC1 [SB-734909],0,15,0,0,0,0,1,0,7,0,17,0,0,0,0,85,14,10,24,39
CN1C(=O)C(Nc2cc(Cl)c(O)c(Cl)c2)=C(c2ccc(Cl)cc2)C1=O [SB-404321],0,0,0,90.3,0,15,0,35,0,0,0,0,0,0,0,0,0,0,2,0
CCn1c(-c2ccoc2)nc2cnccc21 [SB-733887],11,65,0,8,4,0,15,18,19,0,0,4,27,0,12,49,34,0,0,0
Cl.NS(=O)(=O)c1cccc(Nc2cc(-c3ccc(F)cc3)n[nH]2)c1 [GW824645],12,35,29,18,0,0,35,0,25,13,0,0,0,0,8,0,0,0,0,0
CN1C(=O)C(Nc2ccccc2)=C(c2ccccc2)C1=O [SB-300079],7,0,30,19,51,1,0,0,33,26,0,2,0,0,3,8,0,23,0,10
COc1cc2ncn(-c3cc(OCc4ccncc4)c(C(N)=O)s3)c2cc1OC [GSK336313],9,7,5,0,33,15,7,0,10,0,8,0,4,0,35,30,1,0,5,0
Nc1ncnc2c1ncn2-c1ccc(Cl)cc1 [AH2635],2,0,0,15,0,11,0,0,34,32,0,0,0,0,0,27,0,0,32,0
O=c1cc(N2CCOCC2)nc2n(Cc3ccc(F)c(Cl)c3)ccn12 [GSK2297099],8,4,95.2,0,2,3,8,4,5,6,1,11,0,11,18,6,5,0,0,0
Nc1nccc2scc(-c3ccc4c(c3)CCN4C(=O)Cc3ccccc3)c12 [GSK2576924],12,5,0,0,14,0,17,26,27,0,10,9,0,5,0,36,0,0,0,0
O=C(NCCNc1ccnc(Nc2ccc(F)cc2)n1)Nc1ccc2c(c1)OCO2 [GSK1379882],21,9,0,0,13,6,5,18,30,12,0,1,0,0,17,9,100,0,19,0
COc1ccc(Nc2nccc(N3CCC(NS(=O)(=O)c4ccc(NC(C)=O)cc4)C3)n2)cc1 (stereo not drawn) [GSK1379729],42,0,92.3,16,37,11,24,38,0,29,8,3,0,10,0,1,24,0,82,17
Cc1ccc(-c2ccc3c(ccc4sc5c(c43)NC[C@@H](C)N=C5N(C)C)n2)cn1,0,0,0,0,0,0,0,0,0,0,0,0,0,0,0,0,0,0,0,0
COc1ccc(-c2cc3c(C)nc(N)nc3n([C@H]3CC[C@H](OCCO)CC3)c2=O)cn1,3,0,0,0,0,0,0,0,0,0,14,0,0,0,0,0,1,0,0,0
COc1ccc(-c2cc3c(C)nc(N)nc3n([C@H]3CC[C@H](O)CC3)c2=O)cn1,0,0,0,0,0,0,0,0,0,18,0,0,0,0,0,0,0,0,0,0
CCS(=O)(=O)c1ccc(OC)c(Nc2ncc(-c3ccc(F)cc3)o2)c1.Cl [GW591947],0,0,21,0,12,0,2,4,21,0,11,2,2,6,3,10,0,0,0,0
Cn1c(=O)c(F)c(Nc2ccc(I)cc2F)c2c(=O)n(OC[C@H](O)CO)cnc21,13,0,0,0,29,4,0,0,0,11,0,10,0,0,0,0,19,0,13,11
Nc1nc(-c2ccccc2F)c(-c2ccnc3ccccc23)s1 [GW560459],4,0,0,37,0,0,11,7,35,48,39,8,0,0,13,13,17,13,99.8,0
O=C(Nc1n[nH]c2cc(-c3ccccc3F)ccc12)C1CC1 [SB-733371],33,4,0,0,5,0,0,0,0,6,0,0,0,0,0,87,0,0,4,9
